Test results: PubChem BioAssay (Tox21)
Results filed as inconclusive are left out. Calls of active or inactive are those of the source. Unless noted, calls follow the shape of the dose curve; as a rule, active = well fitted curve in the direction sought with a large enough effect in the repeat runs; inconclusive = weak or mixed curves; inactive = no such curve, though single readings can be large; an effect the other way counts as inactive or inconclusive.

Columns and labels:
[1] = qHTS assay to identify small molecule agonists of the TGF-beta/Smad signaling pathway (AID 1346859; active = well fitted activation curve with a large enough effect in the signal ratio in the repeat runs, not every such curve was filed as active; the % refers to the signal ratio; also: series mostly up to about 77 µM)
Summary of the method: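 SBE-bla HEK 293T, 4,000 cells/well, plated o/n; cpd in DMSO, 5 hr, 37 C/5% CO2; B/G FRET substrate 2 hr RT; ex 405, em 460/530 nm.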

[2] = biological target: Thyrotropin-releasing hormone receptor (Homo sapiens) (UniProt P34981); assay: qHTS assay to identify small molecule antagonists of the thyrotropin-releasing hormone receptor (TRHR) signaling pathway (AID 1346877; active = well fitted inhibition curve with a large enough effect in the repeat runs, not every such curve was filed as active; also: series mostly up to about 51 µM)
Summary of the method: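 Calcium signal in dye-loaded TRHR/HEK293 cells; compounds added 5 min before TRH (1 nM final); fluorescence monitored 3 min at 1 s steps.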

[3] = biological target: Thyrotropin-releasing hormone receptor (Homo sapiens) (UniProt P34981); assay: qHTS assay to identify small molecule agonists of the thyrotropin-releasing hormone receptor (TRHR) signaling pathway (AID 1346891; calls by dose curve; also: series mostly up to about 58 µM)
Summary of the method: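 Intracellular calcium rise, read as fluorescence every second for 3 min, served as the agonist signal in dye-loaded HEK293 cells expressing TRHR; each compound ran at 15 concentrations in triplicate.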

[4] = Human pregnane X receptor (PXR) small molecule agonists, qHTS cell viability counter screen (AID 1346977); also: nearly all actives have a fitted effect of over 50% in size
Summary of the method: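 PXR-Luc HepG2, 2,000 cells/well, 5% charcoal-stripped FBS; 5hr settle; cpd 24hr, 37C/5% CO2; CellTiter-Fluor at 23hr, read 1hr later (fluorescence).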

[5] = Caspase-3/7 induction in HepG2 cells by small molecules, qHTS assay (AID 1346978); also: nearly all actives have a fitted effect of over 15% in size
Summary of the method: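 Wild-type HepG2 cells (2,000/well) were settled 5 h at 37 C, 5% CO2, then exposed to compounds in DMSO for 17 h. Caspase-3/7 activity was read by luminescence 30 min after adding Caspase-Glo 3/7 reagent at room temperature.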

[6] = Caspase-3/7 induction in CHO-K1 cells by small molecules, qHTS cell viability counter screen (AID 1346979); also: nearly all actives have a fitted effect of over 35% in size
Summary of the method: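 Cells (CHO-K1, wild type) are plated at 1,500 per well and incubated 5hr. Test compounds in DMSO are then pinned in, followed by 16hr at 37C and 5% CO2. Viability is read by CellTiter-Fluor fluorescence after 1hr.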

[7] = Caspase-3/7 induction in CHO-K1 cells by small molecules, qHTS assay (AID 1346980); also: nearly all actives have a fitted effect of over 15% in size
Summary of the method: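 Wild-type cells were seeded at 1,500 per well and settled 5 hr at 37 C, 5% CO2, then exposed to DMSO-dissolved compounds for 17 hr. Caspase-Glo 3/7 reagent was added, and luminescence was read after 30min at room temperature.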

[8] = Caspase-3/7 induction in HepG2 cells by small molecules, qHTS cell viability counter screen (AID 1346981); also: series mostly up to about 92 µM; nearly all actives have a fitted effect of over 30% in size
Summary of the method: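 After a 5-hr attachment period at 37 C and 5% CO2, wild-type HepG2 cells received compounds in DMSO. Sixteen hours later CellTiter-Fluor was dispensed and the fluorescent signal quantified after a further hour.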

[9] = biological target: Nuclear receptor subfamily 1 group I member 2 (Homo sapiens) (UniProt O75469); assay: Human pregnane X receptor (PXR) small molecule agonists, qHTS assay (AID 1346982); also: nearly all actives have a fitted effect of over 35% in size; also: potency is read from the fitted curve at half-maximal effect
Summary of the method: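 Tox21 qHTS; PXR-Luc HepG2; compounds pinned from DMSO; 24 hr, 37 C; ONE-Glo luciferase detection, 30 min room temperature.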

[10] = biological target: Cytochrome P450 2D6 (Homo sapiens) (UniProt P10635); assay: Cytochrome P450 Family 2 Subfamily D Member 6 (CYP2D6) small molecule antagonists: luciferase reporter qHTS assay (AID 1671196); also: nearly all actives have a fitted effect of over 50% in size; also: potency is read from the fitted curve at half-maximal effect; as to activity change, negative = inhibition: series mostly up to about 120 µM
Summary of the method: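 Room-temperature luminescent CYP2D6 activity assay: compound preincubated 10 min with enzyme–substrate mix, NADPH-initiated reaction 1 h, detection reagent 20 min before reading.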

[11] = biological target: Cytochrome P450 2C19 (Homo sapiens) (UniProt P33261); assay: Cytochrome P450 Family 2 Subfamily C Member 19 (CYP2C19) small molecule antagonists: luciferase reporter qHTS assay (AID 1671197); also: nearly all actives have a fitted effect of over 65% in size; also: potency is read from the fitted curve at half-maximal effect; as to activity change, negative = inhibition: series mostly up to about 120 µM
Summary of the method: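 Light output is proportional to CYP2C19 activity: proluciferin substrate is converted to luciferin, then detected by a luciferin detection reagent that also stops the 1 h, 37C NADPH-driven reaction. Ketoconazole serves as positive control.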

[12] = biological target: Cytochrome P450 2C9 (Homo sapiens) (UniProt P11712); assay: Cytochrome P450 Family 2 Subfamily C Member 9 (CYP2C9) small molecule antagonists: luciferase reporter qHTS assay (AID 1671198); also: nearly all actives have a fitted effect of over 50% in size; also: potency is read from the fitted curve at half-maximal effect; as to activity change, negative = inhibition: series mostly up to about 120 µM
Summary of the method: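 CYP2C9 activity was measured with a P450-Glo proluciferin substrate. Enzyme–substrate mix was held with compound for 10 min at room temperature, then NADPH regeneration solution was added for 1 h at 37C. Luciferin product was read as luminescence.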

[13] = biological target: Cytochrome P450 1A2 (Homo sapiens) (UniProt P05177); assay: Cytochrome P450 Family 1 Subfamily A Member 2 (CYP1A2) small molecule antagonists: luciferase reporter qHTS assay (AID 1671199); also: nearly all actives have a fitted effect of over 50% in size; also: potency is read from the fitted curve at half-maximal effect; as to activity change, negative = inhibition: series mostly up to about 120 µM
Summary of the method: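 Room-temperature CYP1A2 reaction with proluciferin substrate: compounds added from DMSO, 10 min preincubation, NADPH regeneration for 1 h. Luciferin detection reagent then added; luminescence recorded as RLU.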

[14] = biological target: Voltage-gated inwardly rectifying potassium channel KCNH2 (Homo sapiens) (UniProt Q12809); assay: Human Ether-a-go-go-Related Gene (hERG) channel small molecule antagonists: fluorescence cell-based qHTS assay (AID 1671200); also: nearly all actives have a fitted effect of over 50% in size; also: potency is read from the fitted curve at half-maximal effect;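 as to activity change, negative = inhibition: hERG-expressing U2OS cells given a thallium stimulus after FluxOR II dye loading; series mostly up to about 77 µM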
Summary of the method: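 Channel function was assessed by thallium flux. Cells seeded the previous day and kept at 37 C took up FluxOR II dye over 1 h in the dark at room temperature, then sat another 10 min before stimulation.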

[15] = biological target: Cytochrome P450 3A4 (Homo sapiens) (UniProt P08684); assay: Cytochrome P450 Family 3 Subfamily A Member 4 (CYP3A4) small molecule antagonists: luciferase reporter qHTS assay (AID 1671201); also: nearly all actives have a fitted effect of over 50% in size; also: potency is read from the fitted curve at half-maximal effect; as to activity change, negative = inhibition: series mostly up to about 120 µM
Summary of the method: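 Compounds in DMSO were pin-transferred onto CYP3A4 enzyme-substrate mix and held 10 min at room temperature. NADPH regenerating solution started the reaction for 1 h; luciferin detection reagent stopped it, and luminescence was read after 20 min.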

[16] = biological target: Nuclear receptor subfamily 1 group I member 2 (Homo sapiens) (UniProt O75469); assay: CYP3A4 induction through human pregnane X receptor (PXR) by small molecules, qHTS assay (AID 1346984); also: nearly all actives have a fitted effect of over 40% in size
Summary of the method: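 Cells (DPX-2; HepG2 with PXR element plus CYP3A4-promoter luciferase) settled 5hr, then were treated 24hr at 37C. A 3hr, 3uM-final Luciferin-IPA step preceded luminescence measurement with One-Glo.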

[17] = biological target: Nuclear receptor subfamily 1 group I member 2 (Homo sapiens) (UniProt O75469); assay: Human pregnane X receptor (PXR) activation by small molecules, qHTS assay (AID 1346985); also: nearly all actives have a fitted effect of over 40% in size
Summary of the method: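 DPX-2 cells (HepG2 co-transfected with a PXR response element and a CYP3A4-promoter luciferase construct) were seeded at 2,000 per well, rested 5 hr at 37C, then exposed to DMSO-dissolved compounds for 24 hr. Activation was read as luciferase luminescence.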
% is scaled to controls: 0 for no effect and ±100 for the full control effect.

Cytochrome P450 1A2 (Homo sapiens), sequence (P05177 whole entry, looked up): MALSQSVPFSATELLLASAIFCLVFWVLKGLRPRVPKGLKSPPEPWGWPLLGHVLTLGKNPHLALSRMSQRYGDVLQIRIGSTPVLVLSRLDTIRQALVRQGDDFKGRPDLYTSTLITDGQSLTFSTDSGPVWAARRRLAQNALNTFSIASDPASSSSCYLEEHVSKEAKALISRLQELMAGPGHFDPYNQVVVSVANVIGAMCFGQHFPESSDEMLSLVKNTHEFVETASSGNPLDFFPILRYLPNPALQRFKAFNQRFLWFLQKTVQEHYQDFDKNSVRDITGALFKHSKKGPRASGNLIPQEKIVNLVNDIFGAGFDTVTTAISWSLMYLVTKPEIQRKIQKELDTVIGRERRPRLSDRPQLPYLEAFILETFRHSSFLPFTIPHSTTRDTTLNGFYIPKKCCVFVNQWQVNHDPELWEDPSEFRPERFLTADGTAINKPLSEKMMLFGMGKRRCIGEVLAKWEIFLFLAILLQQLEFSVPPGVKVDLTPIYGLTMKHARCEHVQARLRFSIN
Thyrotropin-releasing hormone receptor (Homo sapiens), sequence (P34981 whole entry, looked up): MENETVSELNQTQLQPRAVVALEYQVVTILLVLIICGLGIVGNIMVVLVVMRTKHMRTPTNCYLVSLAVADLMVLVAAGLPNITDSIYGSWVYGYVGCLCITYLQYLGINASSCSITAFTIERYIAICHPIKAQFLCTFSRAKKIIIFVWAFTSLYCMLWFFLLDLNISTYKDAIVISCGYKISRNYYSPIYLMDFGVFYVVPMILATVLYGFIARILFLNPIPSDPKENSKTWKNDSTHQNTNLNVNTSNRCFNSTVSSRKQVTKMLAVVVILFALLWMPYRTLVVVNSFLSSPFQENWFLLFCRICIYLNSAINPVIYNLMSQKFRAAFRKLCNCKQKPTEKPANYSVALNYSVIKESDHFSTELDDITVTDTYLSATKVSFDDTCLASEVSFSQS
Cytochrome P450 2C9 (Homo sapiens), sequence (P11712 whole entry, looked up): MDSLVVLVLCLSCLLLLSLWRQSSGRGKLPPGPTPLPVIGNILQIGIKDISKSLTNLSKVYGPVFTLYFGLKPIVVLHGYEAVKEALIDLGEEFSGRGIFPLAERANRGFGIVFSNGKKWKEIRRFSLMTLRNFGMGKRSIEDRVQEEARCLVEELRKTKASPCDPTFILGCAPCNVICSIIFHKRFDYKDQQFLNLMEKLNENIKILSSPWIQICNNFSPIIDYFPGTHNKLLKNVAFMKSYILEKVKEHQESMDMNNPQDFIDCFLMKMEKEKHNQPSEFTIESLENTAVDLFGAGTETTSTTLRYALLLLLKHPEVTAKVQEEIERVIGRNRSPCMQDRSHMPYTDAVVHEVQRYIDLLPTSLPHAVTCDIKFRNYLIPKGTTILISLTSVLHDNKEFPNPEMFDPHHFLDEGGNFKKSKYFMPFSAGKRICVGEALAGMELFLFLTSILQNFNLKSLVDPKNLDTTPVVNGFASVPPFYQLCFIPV
Cytochrome P450 2C19 (Homo sapiens), sequence (P33261 whole entry, looked up): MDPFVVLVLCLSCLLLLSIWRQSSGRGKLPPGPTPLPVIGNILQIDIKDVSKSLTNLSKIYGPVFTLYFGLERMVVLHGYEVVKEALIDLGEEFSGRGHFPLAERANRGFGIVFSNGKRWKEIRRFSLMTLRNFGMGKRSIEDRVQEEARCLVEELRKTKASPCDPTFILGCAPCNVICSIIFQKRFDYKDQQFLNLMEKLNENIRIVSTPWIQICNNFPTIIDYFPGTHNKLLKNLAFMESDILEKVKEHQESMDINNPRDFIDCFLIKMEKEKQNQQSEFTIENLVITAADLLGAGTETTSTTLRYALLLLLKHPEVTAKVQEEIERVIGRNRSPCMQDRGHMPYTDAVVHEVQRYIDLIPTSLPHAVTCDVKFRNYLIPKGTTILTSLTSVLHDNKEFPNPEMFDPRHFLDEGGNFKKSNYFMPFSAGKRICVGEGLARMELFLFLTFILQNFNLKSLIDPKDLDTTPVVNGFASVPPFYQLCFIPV
Voltage-gated inwardly rectifying potassium channel KCNH2 (Homo sapiens), sequence (Q12809 whole entry, looked up): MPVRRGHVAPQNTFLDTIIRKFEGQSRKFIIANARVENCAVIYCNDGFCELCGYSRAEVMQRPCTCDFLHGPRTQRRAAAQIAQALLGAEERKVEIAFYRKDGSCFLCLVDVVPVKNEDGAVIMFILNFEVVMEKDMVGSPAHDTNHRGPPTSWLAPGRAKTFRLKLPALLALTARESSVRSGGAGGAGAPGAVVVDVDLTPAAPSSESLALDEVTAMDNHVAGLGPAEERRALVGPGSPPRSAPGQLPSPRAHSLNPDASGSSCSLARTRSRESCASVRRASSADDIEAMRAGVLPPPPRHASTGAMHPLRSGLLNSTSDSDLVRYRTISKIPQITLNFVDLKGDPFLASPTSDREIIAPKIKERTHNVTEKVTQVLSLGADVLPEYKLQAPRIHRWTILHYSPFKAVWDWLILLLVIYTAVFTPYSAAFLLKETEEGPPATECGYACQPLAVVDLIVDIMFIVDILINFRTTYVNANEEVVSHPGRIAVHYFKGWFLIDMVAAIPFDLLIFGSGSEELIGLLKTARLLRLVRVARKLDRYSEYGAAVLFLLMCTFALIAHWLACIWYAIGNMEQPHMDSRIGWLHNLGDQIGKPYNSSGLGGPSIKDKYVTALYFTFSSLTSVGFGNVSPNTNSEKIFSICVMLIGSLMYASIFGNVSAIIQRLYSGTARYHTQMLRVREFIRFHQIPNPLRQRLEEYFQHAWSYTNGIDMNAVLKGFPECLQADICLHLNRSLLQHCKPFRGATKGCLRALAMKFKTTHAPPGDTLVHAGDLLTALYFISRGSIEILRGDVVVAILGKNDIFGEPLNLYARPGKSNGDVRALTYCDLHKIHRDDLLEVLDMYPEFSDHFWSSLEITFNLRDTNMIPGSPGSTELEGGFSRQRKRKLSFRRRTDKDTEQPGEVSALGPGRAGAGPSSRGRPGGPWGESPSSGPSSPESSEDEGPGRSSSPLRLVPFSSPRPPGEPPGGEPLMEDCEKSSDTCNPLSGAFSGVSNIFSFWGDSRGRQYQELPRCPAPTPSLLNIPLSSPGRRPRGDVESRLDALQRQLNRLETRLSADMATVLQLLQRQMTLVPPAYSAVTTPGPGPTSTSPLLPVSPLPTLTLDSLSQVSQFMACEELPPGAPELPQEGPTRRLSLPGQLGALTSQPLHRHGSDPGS
Cytochrome P450 3A4 (Homo sapiens), sequence (P08684 whole entry, looked up): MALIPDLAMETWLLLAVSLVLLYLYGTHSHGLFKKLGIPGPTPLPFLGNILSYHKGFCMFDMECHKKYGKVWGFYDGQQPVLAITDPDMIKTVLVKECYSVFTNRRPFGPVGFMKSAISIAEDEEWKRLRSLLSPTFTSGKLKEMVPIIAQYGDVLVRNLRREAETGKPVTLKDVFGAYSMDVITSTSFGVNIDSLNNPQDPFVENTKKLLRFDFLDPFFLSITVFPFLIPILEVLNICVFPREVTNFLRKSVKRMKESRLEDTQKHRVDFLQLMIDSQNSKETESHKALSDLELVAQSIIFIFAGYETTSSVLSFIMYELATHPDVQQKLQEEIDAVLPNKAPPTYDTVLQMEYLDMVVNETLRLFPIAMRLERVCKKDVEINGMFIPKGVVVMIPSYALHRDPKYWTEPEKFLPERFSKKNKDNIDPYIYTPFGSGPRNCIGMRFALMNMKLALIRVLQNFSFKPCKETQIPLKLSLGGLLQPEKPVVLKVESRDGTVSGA
Cytochrome P450 2D6 (Homo sapiens), sequence (P10635 whole entry, looked up): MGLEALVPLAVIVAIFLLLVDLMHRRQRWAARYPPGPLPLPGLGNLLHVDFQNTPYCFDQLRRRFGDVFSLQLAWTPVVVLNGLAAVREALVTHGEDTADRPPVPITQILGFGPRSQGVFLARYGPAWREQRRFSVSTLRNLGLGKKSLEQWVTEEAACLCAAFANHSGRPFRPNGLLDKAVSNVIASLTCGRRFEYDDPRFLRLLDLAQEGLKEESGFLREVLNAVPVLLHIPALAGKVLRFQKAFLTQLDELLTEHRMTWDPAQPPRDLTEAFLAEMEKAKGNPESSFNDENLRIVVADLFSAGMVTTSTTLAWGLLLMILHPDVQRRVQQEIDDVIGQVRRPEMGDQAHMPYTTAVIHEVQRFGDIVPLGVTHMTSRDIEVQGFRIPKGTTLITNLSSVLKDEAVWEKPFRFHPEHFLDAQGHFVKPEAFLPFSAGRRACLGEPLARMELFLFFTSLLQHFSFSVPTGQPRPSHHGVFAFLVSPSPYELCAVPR
Nuclear receptor subfamily 1 group I member 2 (Homo sapiens), sequence (O75469 whole entry, looked up): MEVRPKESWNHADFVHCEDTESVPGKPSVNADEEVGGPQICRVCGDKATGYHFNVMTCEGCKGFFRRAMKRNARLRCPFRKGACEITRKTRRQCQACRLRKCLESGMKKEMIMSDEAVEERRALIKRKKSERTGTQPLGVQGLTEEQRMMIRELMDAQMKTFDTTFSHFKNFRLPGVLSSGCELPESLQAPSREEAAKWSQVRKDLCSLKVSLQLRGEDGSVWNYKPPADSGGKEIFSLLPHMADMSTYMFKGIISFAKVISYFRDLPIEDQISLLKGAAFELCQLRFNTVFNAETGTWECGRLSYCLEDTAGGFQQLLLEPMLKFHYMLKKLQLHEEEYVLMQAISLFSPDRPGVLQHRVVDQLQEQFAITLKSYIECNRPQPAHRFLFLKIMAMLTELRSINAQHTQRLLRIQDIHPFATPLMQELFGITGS

CCCc1ccc(O)c(OC)c1
inactive: outcome [1] | outcome [2] | Potency [3] | outcome [4] | outcome [5] | Potency [6] | outcome [7] | outcome [8] | Potency [9] | Potency [10] | Potency [11] | Potency [12] | Potency [14] | Potency [15]
active: Potency [13] 31.7 µM

COc1cc(C(=O)NC2CCCNC2)cc(OC)c1OC (centres undefined)
active: Potency [13] 15.5 µM
inactive: outcome [1] | outcome [4] | outcome [5] | Potency [6] | outcome [7] | outcome [8] | Potency [9] | Potency [10] | Potency [11] | Potency [14] | Potency [15]

Cc1cc(O)c(Cl)cc1C
inactive: outcome [1] | outcome [2] | Potency [3] | outcome [4] | outcome [5] | Potency [6] | outcome [7] | outcome [8] | Potency [9] | Potency [10] | Potency [12] | Potency [14] | Potency [15]
active: Potency [11] 71 µM | Potency [13] 25.2 µM

O=c1c(O)c(O)c1=O
inactive: outcome [1] | outcome [4] | outcome [5] | Potency [6] | outcome [7] | outcome [8] | Potency [9] | Potency [10] | Potency [11] | Potency [12] | Potency [14] | Potency [15]

CCCCS
inactive: outcome [1] | Potency [3] | outcome [4] | outcome [5] | Potency [6] | outcome [7] | outcome [8] | Potency [9] | Potency [10] | Potency [14] | Potency [15]

CC(O)CCCCn1c(=O)c2c(ncn2C)n(C)c1=O (centres undefined)
inactive: outcome [1] | outcome [4] | outcome [5] | Potency [6] | outcome [7] | outcome [8] | Potency [9] | outcome [16] | outcome [17] | Potency [11] | Potency [12] | Potency [14] | Potency [15]

CCOC(=O)c1ccc(N(C)C)cc1
inactive: outcome [1] | outcome [4] | outcome [5] | Potency [6] | outcome [7] | outcome [8] | Potency [10] | Potency [14] | Potency [15]
active: Potency [9] 54.5 µM | Potency [11] 22.4 µM | Potency [12] 31.7 µM | Potency [13] 5.03 µM

CCOc1ccccc1OCCN[C@H](C)Cc1ccc(OC)c(S(N)(=O)=O)c1
active: Potency [9] 26.6 µM | Potency [10] 12.3 µM | Potency [14] 21.3 µM
inactive: outcome [1] | outcome [2] | Potency [3] | outcome [4] | outcome [5] | outcome [7] | outcome [8] | outcome [16] | outcome [17] | Potency [11] | Potency [13]

O=C[C@@H](O)[C@H](O)[C@H](O)CO
inactive: outcome [1] | outcome [2] | Potency [3] | outcome [4] | outcome [5] | Potency [6] | outcome [7] | outcome [8] | Potency [9] | Potency [10] | Potency [11] | Potency [12] | Potency [13] | Potency [14] | Potency [15]

COC(=O)/C=C(\C)CCC=C(C)C
inactive: outcome [1] | outcome [2] | Potency [3] | outcome [4] | outcome [5] | Potency [6] | outcome [7] | outcome [8] | Potency [10] | Potency [14]
active: Potency [9] 61.1 µM | Potency [11] 25.2 µM | Potency [12] 39.9 µM | Potency [15] 31.7 µM

CCO[Si](CC(C)C)(OCC)OCC
inactive: outcome [1] | outcome [2] | Potency [3] | outcome [4] | Potency [6] | outcome [7] | outcome [8] | Potency [14]
active: Potency [9] 9.69 µM | Potency [10] 44.8 µM | Potency [11] 35.6 µM | Potency [15] 31.7 µM

O=C(OOC(=O)c1ccccc1)c1ccccc1
inactive: outcome [1] | Potency [3] | outcome [4] | outcome [5] | Potency [6] | outcome [7] | outcome [8] | Potency [9] | outcome [16] | outcome [17] | Potency [10] | Potency [12] | Potency [13] | Potency [14] | Potency [15]

c1cc2ccc3ccc4ccc5cccc6c(c1)c2c3c4c56
inactive: activity change, negative = cytotoxicity [4] 0.555% [at 3.27 µM] | activity change, negative = cytotoxicity [6] 14.9% [at 3.27 µM] | caspase-3/7 activation [7] 0.273% [at 3.27 µM] | activity change, negative = cytotoxicity [8] -2.99% [at 3.27 µM] | activation [9] 3.44% [at 3.27 µM] | activity change, negative = inhibition [10] 0.702% [at 4.07 µM] | activity change, negative = inhibition [11] -3.91% [at 4.07 µM] | activity change, negative = inhibition [12] -14.6% [at 4.07 µM] | activity change, negative = inhibition [14] 0.437% [at 2.72 µM] | activity change, negative = inhibition [15] -22.2% [at 4.07 µM]
active: Potency [13] 0.2 µM

CC(=O)Nc1ccc(S(=O)(=O)Nc2cc(C)on2)cc1
inactive: outcome [2] | Potency [3] | outcome [4] | outcome [5] | Potency [6] | outcome [7] | outcome [8] | Potency [9] | Potency [10] | Potency [11] | Potency [12] | Potency [13] | Potency [14] | Potency [15]

CNC(C)=O
inactive: outcome [2] | Potency [3] | outcome [4] | outcome [5] | Potency [6] | outcome [7] | outcome [8] | Potency [9] | Potency [10] | Potency [11] | Potency [12] | Potency [14] | Potency [15]
